The whole screen tested about 220,000 compounds, of which about 830 (0.38%) were called active.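 Rule for the calls: active = compound inhibiting the enzyme by more than half at any dose during confirmatory dose-response retesting; inconclusive = strong single-dose inhibitors picked by rank but not retested; inactive = the rest.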 The list is a sample of the results. Measured potencies and affinities stand elsewhere.
Molecular target: Leucine aminopeptidase (Plasmodium falciparum (isolate 3D7)) (UniProt Q8IL11)
Experiment: P. falciparum M17LAP inhibitors, primary screen, biochemical, fluorogenic H-Leu-NHMec substrate, 1536-well (AID 1619);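 note: plate controls were full reaction with DMSO carrier for no effect and no enzyme background for full effect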
Conditions: recombinant M17LAP, H-Leu-NHMec fluorogenic kinetic assay; at 30 µM; stronger effect = higher value

Chain of Leucine aminopeptidase (Plasmodium falciparum (isolate 3D7)) (Q8IL11 whole entry, looked up): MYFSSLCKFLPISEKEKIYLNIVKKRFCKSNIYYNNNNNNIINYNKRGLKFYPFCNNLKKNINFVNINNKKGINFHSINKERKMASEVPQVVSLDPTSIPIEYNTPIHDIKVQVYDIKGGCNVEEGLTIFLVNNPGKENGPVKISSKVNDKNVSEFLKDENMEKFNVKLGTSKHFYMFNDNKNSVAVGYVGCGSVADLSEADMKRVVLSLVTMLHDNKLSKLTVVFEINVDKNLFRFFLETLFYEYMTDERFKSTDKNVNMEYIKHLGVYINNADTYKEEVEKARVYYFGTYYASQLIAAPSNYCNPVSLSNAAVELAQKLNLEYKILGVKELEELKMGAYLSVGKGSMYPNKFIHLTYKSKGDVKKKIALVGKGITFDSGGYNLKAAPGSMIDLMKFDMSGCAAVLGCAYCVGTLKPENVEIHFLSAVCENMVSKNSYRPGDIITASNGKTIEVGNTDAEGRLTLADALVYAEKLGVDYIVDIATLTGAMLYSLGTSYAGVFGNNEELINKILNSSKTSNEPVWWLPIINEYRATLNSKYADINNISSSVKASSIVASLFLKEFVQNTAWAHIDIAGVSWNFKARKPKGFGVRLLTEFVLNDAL

inhibition, inactive:
COc1ccc(C(=O)Nc2nc3cc4c(cc3s2)OCCO4)c(OC)c1 -6.2%, Cc1ccc(NC(=O)NCc2ccccn2)cc1 5.76%, COc1ccc(C(=O)NC(=S)NNC(=O)Cc2cccs2)cc1 41.2%, CC(C)(C)c1cc(CCC(=O)NN)cc(C(C)(C)C)c1O -14%, COc1ccc(C(=O)NC(=S)NNC(=O)COc2ccccc2)cc1 1.34%, CC(C)(C)c1cc(CCC(=O)NNC(=O)c2ccco2)cc(C(C)(C)C)c1O -5.01%, Cc1ccc(C(=O)NNC(=S)NC(=O)COc2ccccc2)cc1 16.5%, O=C(Cc1cccs1)NNC(=S)NC(=O)c1ccc(F)c(F)c1 7.14%, CC(=O)NC(=S)NNC(=O)CCc1ccccc1 21.3%, O=C(CCc1ccccc1)NNC(=S)NC(=O)c1ccc(Cl)cc1 92.7%, CCOC(=O)N1CCC(N2C(=O)c3ccccc3C2Nc2ccc(S(=O)(=O)N3CCOCC3)cc2)CC1 (stereo not drawn) 2.69%, Cc1cccc(NC(=O)CCCn2cc([N+](=O)[O-])cn2)n1 -2.41%, COc1ccc(OC)c(NC(=O)CSCC(=O)O)c1 6.02%, Cc1cc(C(=O)CCC(=O)N2CCN(S(=O)(=O)c3cccs3)CC2)c(C)s1 0.37%, CN1C[C@@H]2C[C@@H](c3cccn3-c3nccs3)N3CCC[C@@]23C1=O -0.22%, Cc1ccc(NC(=O)CN2CCCCCC2)cc1Br 9.91%, Cc1cc(C(=O)CCl)c(C)n1-c1cccc(S(=O)(=O)N2CCOCC2)c1 1.27%, Cc1cc(C(=O)COc2ccccc2[N+](=O)[O-])c(C)n1-c1cccc(S(=O)(=O)N2CCOCC2)c1 2.08%, CCSC1=C(C#N)C(c2ccccc2Cl)C(C(=O)c2cccs2)C(O)(C(F)(F)F)N1 (stereo not drawn) -2.94%, CCCNC(=O)NC(=O)CSc1ccc2c(c1)OCCO2 -3.31%, CC(Sc1ccc2c(c1)OCCO2)C(=O)Nc1ccc(N2CCOCC2)cc1 (stereo not drawn) -0.69%, O=C(CSc1ccc2c(c1)OCCO2)Nc1ncc(Cl)cc1Cl 33.8%, CC(Sc1ccc2c(c1)OCCO2)C(=O)Nc1ccc2c(c1)OCO2 (stereo not drawn) 31.4%, CCOc1cc(S(=O)(=O)Nc2ccccc2CC)ccc1Cl 8.77%, Cc1nnc(SCC(=O)NN2C(=O)NC3(CCCCC3)C2=O)s1 0.53%, Nc1nnc(SCC(=O)NN2C(=O)NC3(CCCCC3)C2=O)s1 28%, O=C(CSc1nnc(NC2CCCCC2)s1)NC1CCS(=O)(=O)C1 (stereo not drawn) 11.6%, O=C(CSc1nnc(NC2CCCCC2)s1)NCc1ccco1 1.38%, Cn1nc(C(=O)NNc2c(F)c(F)cc(F)c2F)c2ccccc2c1=O 10.2%, Cc1ccccc1Nc1nc(N)nc(CSc2nnnn2-c2ccccc2)n1 2.91%, CCCCn1nc(C(=O)Nc2cc(S(=O)(=O)N(C)C)ccc2C)c2ccccc2c1=O 0.9%, CCCN(c1ccc(C(=O)OC)cc1)S(=O)(=O)c1ccccc1 -1.32%, O=C(CSc1nnc(NC(=O)CN2CCOCC2)s1)Nc1ccccc1 27.4%, CCc1ccc(Nc2nnc(SCC(=O)Nc3ccc(C(=O)O)cc3)s2)cc1 33%, Cc1cccc(C)c1NC(=O)CSc1nnc(NC(=O)CN2CCOCC2)s1 24.1%, CC(=O)c1ccc(NC(=O)CSc2nnc(NC(=O)CN3CCOCC3)s2)cc1 28.4%, Cc1cccc(Nc2nnc(SCC(=O)Nc3cccc(S(=O)(=O)N4CCCCC4)c3)s2)c1 33.5%, Cc1cccc(NC(=O)CSc2nnc(NC(=O)CN3CCCCC3)s2)c1 52.7%, O=C(NCCN1CCN(c2ccccc2)CC1)c1ccc(NC(=O)C2CCCO2)cc1 (stereo not drawn) -5.43%, CC1=CC(C2CC(=O)N(c3ccccc3C)C2=O)CC2C(=O)N(c3ccccc3C)C(=O)C12 (stereo not drawn) 3.8%, CC1=C(C(=O)OCC2CCCO2)C(c2ccncc2)C2=C(CC(C)(C)CC2=O)N1 (stereo not drawn) -16.9%, O=[N+]([O-])c1ccc2c(c1)C=C1CCCCC1(N1CCCCC1)O2 (stereo not drawn) 9.55%, COc1ccc(/C=C2\SC(=O)N(CCn3cnnn3)C2=O)cc1 -2.01%, O=C(CN1CCN(Cc2ccc(F)cc2Cl)C1=O)NCCc1ccccc1 8.72%, CC1CCCN(c2nc(NCc3ccco3)nc(N)c2[N+](=O)[O-])C1 (stereo not drawn) -3.16%, CCCC(=O)Nc1nnc(-c2ccco2)s1 -4.22%, O=C(CCc1nc2ccccc2[nH]c1=O)OCC(=O)c1cccc2ccccc12 -3.73%, Cc1[nH]nc2c1C(c1ccco1)C(C#N)=C(N)O2 (stereo not drawn) 6.22%, C/C(=C\c1ccco1)C1C(C#N)=C(N)OC2=C1C(=O)CC(C)(C)C2 (stereo not drawn) 5.9%, CCCc1[nH]nc2c1C(/C(C)=C/c1ccccc1)C(C#N)=C(N)O2 (stereo not drawn) 6.81%, Cc1ccc(SCc2[nH]nc3c2C(c2ccco2)C(C#N)=C(N)O3)cc1 (stereo not drawn) 44.8%, COc1cc(C(=O)NCC(c2cccnc2)N2CCN(c3ccc(F)cc3)CC2)cc(OC)c1OC (stereo not drawn) -0.25%, COc1ccc(CNC(=O)CN(Cc2ccccc2)S(=O)(=O)c2ccc(Cl)cc2)cc1 -4.99%, O=C(c1ccc2c(c1)OCO2)C1CCCN(C(=O)C2CCOCC2)C1 (stereo not drawn) -3.38%, COCCCNC(NC(=O)c1ccc(Br)cc1)C(Cl)(Cl)Cl (stereo not drawn) 0.25%, NC(=O)[C@@H]1CC2(CC(c3cccc(NC(=O)[C@H]4CCC(=O)N4)c3)=NO2)CN1C(=O)c1ccc(Cl)cc1 (stereo partly drawn) 11.6%, COc1ccccc1NC(=O)NCc1nc(-c2ccc(C(F)(F)F)cc2)no1 0.03%, COc1cc(OC)cc(C(=O)Nc2ccc([N+](=O)[O-])cn2)c1 1.24%, CN(C)c1ccc(C(=O)Nc2nnc(C3=COCCO3)o2)cc1 3.73%, CCOc1ccc(NC(=O)C2CC(=O)N(C(C)C)C2)cc1 (stereo not drawn) 43.2%, C=CCOc1ccc(NC(=O)C2CC(=O)N(C(C)C)C2)cc1 (stereo not drawn) 27.3%, CCOC(=O)c1c(C)n(C)c2ccc(OC(=O)c3ccc([N+](=O)[O-])cc3)cc12 -6.49%, COc1ccc(Cc2nnc(Nc3ccc(Cl)cc3)[nH]c2=O)cc1 -7.25%, CCCc1cc(=O)[nH]c(Nc2ccc(Cl)cc2)n1 1.52%, COc1ccc(NC(=O)C2CCC(C)(C(=O)O)C2(C)C)cc1 (stereo not drawn) 14.3%, CC1(C(=O)O)CCC(C(=O)Nc2ccccc2)C1(C)C (stereo not drawn) 1.51%, COc1cccc(NC(=O)c2ccc(NC(C)=O)cc2)c1 10.5%, COc1ccc2cc(CCNC(=O)C(C)C)c(=O)[nH]c2c1 9.03%, COc1ccc(NC(=O)CN2CCC(C)CC2)cc1 32.1%, CSc1ccc(Cl)c(C(=O)NCc2ccco2)c1 14.1%, CCCNC(=O)COC(=O)c1cc(SC)ccc1Cl 6.08%, Cc1ccc(N=Cc2cc(C)n(C3CCCC3)c2C)cc1 3.83%, O=C(Nc1cc(F)cc(F)c1)c1ccc(NCCc2ccccc2)c([N+](=O)[O-])c1 5.14%, C=CCOC(=O)C1=C(C)Nc2[nH]c(=O)[nH]c(=O)c2C1c1ccccc1 (stereo not drawn) 16.9%, COc1ccc(Nc2nc3[nH]c(=O)cc(O)c3s2)cc1 23.2%, N#C/C(=C/c1cn(CC(=O)O)c2ccccc12)C(=O)NCc1ccccc1 21.3%, N#C/C(=C/c1cn(CC(=O)O)c2ccccc12)C(=O)Nc1ccccc1 10.1%, Cc1cc2cc(C)c3nnc(SCC(=O)Nc4ccc(S(=O)(=O)N5CCCCC5)cc4)n3c2cc1C -1.16%, O=C(CCN1C(=O)c2ccccc2C1=O)Nc1cccc(S(=O)(=O)NC2=NCCC2)c1 22.4%, CCOc1ccc(NC(=O)c2ccc(NCC(=O)N3CCCCCC3)cc2)cc1 -2.72%, COC(=O)c1ccc(C(=S)N2CCCCC2)cc1 3.47%, Cn1c(=O)c2c(nc(Br)n2Cc2ccccc2Cl)n(C)c1=O 0.26%, Cc1ncc([N+](=O)[O-])n1Cc1ccccc1F 10.8%, O=C(c1ccc([N+](=O)[O-])cc1)N1CCN(C(=O)c2ccco2)CC1 2.53%, O=C(c1ccco1)N1CCN(C(=O)c2ccccc2[N+](=O)[O-])CC1 4.98%, CC(=O)Nc1ccccc1NC(=O)C/C(C)=N/NC(=O)c1ccncc1 7.62%, N#C/C(=N\Nc1ccc(Cl)cc1)C(=O)c1ccsc1 4.01%, CC(C)CCNC(=O)c1ccc2c(SCC(=O)O)c3c(nc2c1)CCC3 7.01%, CCCCNC(=O)c1ccc2c(SCC(=O)O)c3c(nc2c1)CCCC3 45.8%, COc1cc(NC(=O)c2ccc3c(SCC(=O)O)c4c(nc3c2)CCCC4)cc(OC)c1OC 8.1%, CCC(C)NC(=O)c1ccc2c(SCC(=O)O)c3c(nc2c1)CCCC3 (stereo not drawn) 25.2%, O=C(Nc1ccc(Cl)cc1)c1cc(S(=O)(=O)N2CCOCC2)cs1 1.6%, Cc1ccc(C)c(S(=O)(=O)N2CCN(C(=O)c3cnccn3)CC2)c1 6.85%

Reference: PubChem BioAssay AID1619 (SRMLSC, 2009)
